Measurements published in PubChem BioAssay AID1626 (SRMLSC, 2009).
Hit rate of the full screen: of about 220,000 compounds, about 2,000 (0.91%) were called active. Inconclusive results (about 2%) are left out. Rule as the data show it: inconclusive = inhibition above about 80% without an active follow-up result; inactive = below that; test concentration not stated here. Only a sample is shown. Results with a measured potency or affinity are listed apart.

assay: M. tuberculosis H37Rv growth inhibitors, H37Rv strain (AID 1626); conditions: active compounds read high, concentration not given here;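 also: bacteria incubated seven days before Alamar blue readout; 0% = bacteria only wells and 100% = bacteria with antibiotic wells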

SMILES | inhibition
COc1ccc(-n2c(SCC(=O)O)nc3sc4c(c3c2=O)CCC4)cc1 | -7.18% (inactive)
CCCn1c(Nc2ccc(Cl)cc2)nc2ccccc21 | 3.28% (inactive)
Cc1nc2ccccc2n1Cc1n[nH]c(=S)n1-c1ccc(Cl)cc1 | -9.13% (inactive)
NS(=O)(=O)c1ccc(N=Nc2c(-c3ccccc3)[nH]n(-c3nc(-c4ccccc4)cs3)c2=O)cc1 | 15.4% (inactive)
CCc1c(C)[nH]n(-c2nc(-c3ccccc3)cs2)c1=O | 5.2% (inactive)
CC(C)[C@H](NC(=O)NCc1ccc(F)cc1)C(=O)O | -4.85% (inactive)
COc1ccc(C(NC(=O)c2ccc(F)cc2)c2ccccc2)cc1 (stereo not drawn) | -2.49% (inactive)
COc1ccc(-c2noc(CCCC(=O)Nc3cccnc3)n2)cc1OC | -1.27% (inactive)
COc1ccc(CNc2ccc3c(c2)CCC3)cc1OC | 45.5% (inactive)
CCOc1cc(CNc2ccc3c(c2)CCC3)ccc1OC | 46.6% (inactive)
CC(NC(=O)c1ccc(OC2CCN(S(=O)(=O)N(C)C)CC2)cc1)C1CC1 (stereo not drawn) | -9.26% (inactive)
CC(=O)c1ccc(N(C(=O)Cn2nnc3ccccc32)C(C(=O)NC2CCCCC2)c2cn(C)nc2C)cc1 (stereo not drawn) | -5.66% (inactive)
Clc1ncnc2scc(-c3ccccc3)c12 | -11.5% (inactive)
Clc1nc(-c2cccnc2)nc2scc(-c3ccccc3)c12 | 8.19% (inactive)
O=C(OCc1nc2ccccc2s1)c1ccccc1O | 16.7% (inactive)
O=C(COC(=O)c1ccco1)Nc1nc2ccccc2s1 | -0.64% (inactive)
O=C(COC(=O)c1ccc(Br)o1)Nc1nc2ccccc2s1 | -3.5% (inactive)
Nc1ccc(C(=O)OCc2nc3ccccc3s2)cc1 | -2.83% (inactive)
CC(OC(=O)C(NC(=O)c1ccco1)C(C)C)C(=O)Nc1ncc(Cl)cc1Cl (stereo not drawn) | -14.4% (inactive)
Cc1c(N=Cc2nc3ccccc3n2C)c(=O)n(-c2ccccc2)n1C | -8.83% (inactive)
CCN(CC)Cc1cc(C(=O)O)c(C)o1 | -8.95% (inactive)
Cc1ccc(C2(C)NC(=O)N(Cc3c(C)noc3C)C2=O)cc1 (stereo not drawn) | -0.8% (inactive)
O=C(Nc1ccc([N+](=O)[O-])cn1)C1CC1 | 5.22% (inactive)
O=C(NCc1cccc(Cl)c1)c1ccco1 | 0.19% (inactive)
CN1c2ccc([N+](=O)[O-])cc2CC2(C(=O)NC(=O)NC2=O)C1c1ccccc1 (stereo not drawn) | 0.68% (inactive)

SMILES | inhibition
CN1C(=O)N(C)C(=O)C2(Cc3cc([N+](=O)[O-])ccc3N(C)C2c2ccccc2)C1=O (stereo not drawn) | -13.2% (inactive)
CC1CN2c3ccc([N+](=O)[O-])cc3CC3(C(=O)N(C)C(=O)N(C)C3=O)C2C(C)O1 (stereo not drawn) | -12.5% (inactive)
CN1c2ccc([N+](=O)[O-])cc2CC2(C(=O)NC(=O)N(c3ccccc3)C2=O)C1c1ccccc1 (stereo not drawn) | 76.5% (inactive)
COc1ccc2nc(C)cc(Sc3nc4ccccc4s3)c2c1 | 0.98% (inactive)
COc1ccc(Cl)cc1N1C(=O)C2CCCN2C1c1sccc1C (stereo not drawn) | -9.7% (inactive)
CCCCC(Sc1nc(N)c(NC(=O)c2ccc(OC)cc2)c(=O)[nH]1)C(=O)O (stereo not drawn) | -2.8% (inactive)
Cc1ccc(OCC(=O)Nc2ccc(S(=O)(=O)Nc3ccccn3)cc2)c(C)c1 | -1.52% (inactive)
COc1ccc(/C=N/NC(=O)C(C)Sc2ccccn2)cc1[N+](=O)[O-] (stereo not drawn) | -3.03% (inactive)
CCOc1cccc(CN2CCCC(CCC(=O)NCc3ccccc3F)C2)c1O (stereo not drawn) | -1.53% (inactive)
CC1CCc2c(sc3nc(CSc4nnnn4C)[nH]c(=O)c23)C1 (stereo not drawn) | 42.6% (inactive)
CCCCNC(=O)Nc1cnn(CC)c1C(N)=O | -2.68% (inactive)
O=C1O/C(=C\c2ccccc2)c2ccccc21 | 1.65% (inactive)
O=C1O/C(=C/c2ccccc2)c2ccccc21 | 2.2% (inactive)
Nc1nnc(SCC(=O)N2CCN(c3ccccc3)CC2)n1-c1ccccc1 | -16.5% (inactive)
Cc1[nH]nc2c1C(=O)CCC2 | -7.75% (inactive)
CC(C)(C)n1cnnc1Sc1ncccc1[N+](=O)[O-] | -0.66% (inactive)
Nc1nnc(Sc2ccc(Cl)cc2[N+](=O)[O-])s1 | 6.61% (inactive)
CC(C)(C)c1csc(Sc2ncccc2[N+](=O)[O-])n1 | 7.08% (inactive)
O=c1ccnc(Sc2ncccc2[N+](=O)[O-])[nH]1 | 7.87% (inactive)
Cc1ccc(N/C=C(\C#N)S(=O)(=O)c2ccccc2)cc1 | 1.01% (inactive)
CC(=O)c1cc(-c2ccc(F)cc2)n(CCC(=O)Nc2cc(C)[nH]n2)c1C | 5.45% (inactive)
Cn1c(N)c(-c2nc3cccnc3n2C)sc1=S | 2.49% (inactive)
CC(=O)Nc1nc2ccccc2[nH]1 | -9.36% (inactive)
O=C(Nc1nc2ccccc2[nH]1)c1cccs1 | 56.3% (inactive)
Cc1cc(NC(=O)c2ccccc2)n(-c2ccccc2)n1 | -5.06% (inactive)

SMILES | inhibition
Cc1cc(NC(=O)c2cccs2)n(-c2nc3ccccc3[nH]2)n1 | 94.8% (inactive)
Cc1cc(NC(=O)c2ccc(C)s2)n(-c2nc3ccccc3[nH]2)n1 | 83.6% (inactive)
Cc1cc(NC(=O)c2ccccc2F)n(-c2nc3ccccc3[nH]2)n1 | 55.8% (inactive)
COc1ccc(C(=O)Nc2cc(C)nn2-c2nc3ccccc3[nH]2)c(OC)c1 | 57.3% (inactive)
COc1cccc(OC)c1C(=O)Nc1cc(C)nn1-c1nc2ccccc2[nH]1 | 53.2% (inactive)
OCC1(Cc2ccccc2)CCN(Cc2ccc(C(F)(F)F)cc2)CC1 | 10.2% (inactive)
CC1(C)C(c2ccc(Cl)cc2)=[N+]([O-])C2(CCCC/C2=N\O)N1O (stereo not drawn) | 2.14% (inactive)
O=C(N/N=C/c1cc(Br)cs1)c1ccc2c(c1)OCCO2 | 6.73% (inactive)
O=C(CSc1nnc(-c2ccco2)n1CC1CCCO1)c1ccc(F)cc1 (stereo not drawn) | -15.7% (inactive)
N#CCSc1nc2ccccc2c(=O)n1CC1CCCC1 | -2.18% (inactive)
CC(Sc1ccc(Br)cc1)C(N)=O (stereo not drawn) | -7.76% (inactive)
Cc1nc(N(C)C)c2sc(=S)n(-c3ccccc3)c2n1 | 0.72% (inactive)
C/C(=N\NS(=O)(=O)c1ccc([N+](=O)[O-])cc1)c1ccc(NC(=O)c2ccco2)cc1 | -1.1% (inactive)
C=CCNC(=O)CSc1nnc(-c2ccccc2Br)n1-c1cccc(C(F)(F)F)c1 | 5.16% (inactive)
Cc1cc(NC(=O)/C=C/c2ccccc2Cl)n(-c2nc3ccccc3[nH]2)n1 | 66.7% (inactive)
CCOc1ccccc1OCC(=O)Nc1nc2ccccc2[nH]1 | 9.65% (inactive)
Cc1cc(NC(=O)c2ccc(F)cc2F)n(-c2nc3ccccc3[nH]2)n1 | 4.49% (inactive)
COc1cccc(C(=O)Nc2nc3ccccc3[nH]2)c1 | 46.1% (inactive)
O=C(Nc1nc2ccccc2[nH]1)c1ccc([N+](=O)[O-])cc1 | 75% (inactive)
O=C(NCCc1nc2ccccc2[nH]1)c1ccc(Cl)c([N+](=O)[O-])c1 | -1.68% (inactive)
COc1cc(C(=O)Nc2nc3ccccc3[nH]2)cc(OC)c1OC | 75.8% (inactive)
Cc1cc(C)c(OCC(=O)Nc2nc3ccccc3[nH]2)c(C)c1 | 9.75% (inactive)
COCCn1c(SCC(=O)Nc2sc(C)c(C)c2C#N)nnc1-c1ccc(OC)cc1 | -11.5% (inactive)
CC(C)(C)C1CCc2onc(C(=O)O)c2C1 (stereo not drawn) | -7.72% (inactive)
C/C(=N\NC(=O)Cc1c(C)[nH][nH]c1=O)c1ccc2ccccc2c1 | -1.62% (inactive)

SMILES | inhibition
CC(C)C(=O)NNC(=O)c1cc2sccc2s1 | -9.47% (inactive)
Cc1cc(Br)c(NC(=O)CCl)c(Br)c1 | 10% (inactive)
CC(=O)Nc1sc(N/N=C\c2ccco2)nc1-c1cccs1 | 2.35% (inactive)
Cc1ccc(CONC(=O)c2ccc(OC(F)F)cc2)cc1 | -0.18% (inactive)
CC1(C)C(c2ccccc2)=[N+]([O-])CN1O | -10.2% (inactive)
Cc1cc(C)n(-c2nc3ccccc3[nH]c2=O)n1 | -9.01% (inactive)
O=S(=O)(N/N=C/c1cccc(OC2CSC2)c1)c1ccccc1 | 2.91% (inactive)
O=C(NCCCN1CCCC1=O)Nc1ccc(Cl)cc1 | -8.24% (inactive)
Cc1c(C(=O)Nc2ccc3c4c(cccc24)CC3)cccc1[N+](=O)[O-] | 13.3% (inactive)
O=C(Nc1nc2c(s1)CCCC2)c1cc(-c2ccncc2)nc2ccccc12 | 10.1% (inactive)
O=C(Nc1nccs1)c1cc(-c2ccncc2)nc2ccccc12 | -1.16% (inactive)
O=C(Nc1nccs1)c1cc(-c2ccccc2)nc2ccccc12 | 19% (inactive)
Cc1ccc(-c2cc(C(=O)Nc3nccs3)c3ccccc3n2)o1 | 12.8% (inactive)
Cc1csc(NC(=O)c2cnccn2)n1 | -4.5% (inactive)
Cc1ccc(-c2cc(C(=O)Nc3ccc(S(=O)(=O)Nc4nccs4)cc3)c3ccccc3n2)c(C)c1 | 69.9% (inactive)
O=C(Nc1nc(-c2ccc(F)c(F)c2)cs1)c1cnccn1 | 10.2% (inactive)
O=C(Nc1nc2c(s1)CCCC2)c1cc(-c2ccccc2)nc2ccccc12 | 14.1% (inactive)
CC(C)C1(C)N=C(c2ncccc2C(=O)O)NC1=O (stereo not drawn) | -2.93% (inactive)
Cc1nn(CC(=O)N2c3ccccc3NC(=O)C2(C)C)c(C)c1[N+](=O)[O-] | 0.71% (inactive)
Cc1c(NC(=O)C(C)OC(=O)Cc2ccccc2)c(=O)n(-c2ccccc2)n1C (stereo not drawn) | -13.3% (inactive)
O=C(O)Cn1nnc2ccccc21 | -9.61% (inactive)
CC(=O)Nc1ccccc1NC(=O)c1ccc(C)c(C)c1 | -3.12% (inactive)
Nc1c(C(=O)N/N=C/c2ccc([N+](=O)[O-])cc2)sc2nnc(-c3ccccc3)c(-c3ccccc3)c12 | -2.7% (inactive)
